Reference: PubChem BioAssay AID652117 (Broad Institute, 2013)
Entries with a potency or affinity are not part of this list. A number with no mark means an inactive call.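 Rule for the calls: active = compounds whose fitted half-maximal cell-killing dose is no more than twice the top tested dose; inconclusive = flat moderate loss of cell viability, or an unreliable curve fit; inactive = the rest.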

Experiment: loss of viability in HeLa cells – cell-based, ATP luminescence, dry powder, cytotoxicity control, dose response (AID 652117)
Conditions: CellTiter-Glo ATP luminescence, 48 h; series mostly up to 26 µM; activity change, negative = cytotoxicity: at the top concentration

Compound | activity change, negative = cytotoxicity
C=CCOc1ccc(CN2CCC(CCOc3ccccc3)(C(=O)O)CC2)cc1Cl | -6.92%
O=C(Nc1ccccc1)C1(CCOc2ccccc2)CCN(Cc2ccc(O)c(Cl)c2)CC1 | -2.8%
CCOC(=O)C1(CCOc2ccccc2)CCN(Cc2ccc(OC)c(Cl)c2)CC1 | -13.4%
CCOC(=O)C1(CCOc2ccccc2)CCN(Cc2ccc3[nH]c(=O)oc3c2)CC1 | -10.9%
C=CCOc1ccc(CN2CCC(CCOc3ccccc3)(C(=O)OCC)CC2)cc1Cl | -16.3%
CCOC(=O)C1(CCOC)CCCN(Cc2ccc(Cl)cc2)C1 (stereo unspecified) | 5.63%
C=CCOc1ccc(CN2CCC(CCOc3ccccc3)(C(=O)NCC)CC2)cc1Cl | 0.968%
CCN(C)C(=O)C1(CCOc2ccccc2)CCN(Cc2ccc(O)c(Cl)c2)CC1 | -3.57%
CCOC(=O)C1(CCOC)CCN(Cc2ccc(O)c(Cl)c2)CC1 | -6.28%
O=C(NC1CCCC1)C1(CCOc2ccccc2)CCN(Cc2ccc(O)c(Cl)c2)CC1 | 1.32%
O=C(N1CCCC1)C1(CCOc2ccccc2)CCN(Cc2ccc(O)c(Cl)c2)CC1 | -4.71%
C/C1=C\[C@@H](O)C(C)(C)CCCC2(C)OC2C[C@@H]1OC(=O)c1ccc(O)cc1 (stereo partly specified) | -15.2%
CCOC(=O)C1(Cc2cccc(OC)c2)CCN(Cc2ccc(O)c(Cl)c2)CC1 | -11.2%
CCOC(=O)C1(CCOc2ccccc2)CCN(C(=O)c2ccc(O)c(Cl)c2)CC1 | -7.6%
CCOC(=O)C1CCN(C(=O)OC(C)(C)C)CC1 | 1.94%
C=CCOc1ccc(CN2CCC(CCOc3ccccc3)(C(=O)N3CCCC3)CC2)cc1Cl | -15.1%
